High-throughput results as filed in PubChem.
Most compounds without a hit are left out; they make up all but 1.6% or so of the library.
KCNQ2 pot – potentiators of rat KCNQ2 potassium channel | Potassium voltage-gated channel subfamily KQT member 2 (Rattus norvegicus), O88943 | CHO-K1 KCNQ2, FluxOR thallium flux fluorescence; stronger effect = higher value | B-score at 10 µM | 310,000 compounds, 0.54% hits;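 active means fluorescence ratio B-score at least 3 SD of library B-scores, with initial fluorescence B-score within 3 of them, cut at about 5.3 in these data; same plate scores as AID 2156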;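 further: B-score of peak minus minimum over baseline fluorescence ratio after K+ and Tl+ stimulus; positive B-score means potentiation of KCNQ2 with more thallium influx and brighter signal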
KCNQ2 block – rat KCNQ2 potassium channel inhibitors, primary screen, cell-based, CHO-K1, FluxOR thallium flux, B-score; Potassium voltage-gated channel subfamily KQT member 2 (Rattus norvegicus), O88943; 20 min; stronger effect = lower value; B-score at 10 µM; 310,000 compounds, 1.1% hits;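 active means fluorescence ratio B-score at most minus 3 library SDs, with starting brightness B-score within 2 library SDs, cut at about -5.5 in these data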
Kir21 conf inh – mouse Kir2.1 channel blockers, retest, confirmation, cell-based, FluxOR thallium flux, duplicate | shares compounds with KCNQ2 pot | Kir2.1-expressing cells, FluxOR thallium flux fluorescence; stronger effect = lower value | Tl flux remaining, % of negative control (stronger effect = lower value), % at 10 µM | 2,300 compounds, 41% hits | AID 2032, 2009;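 active means Primary-screen hit whose thallium flux fell at least 3 control SD below untreated wells in both duplicates, with normal baseline fluorescence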;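 further: 0% = blank wells without stimulus and 100% = stimulated no-compound controls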
HEK293 ctr – alters thallium flux in parental HEK293 cells, Kir2.1 counter-screen | shares compounds with KCNQ2 pot | FluxOR thallium flux fluorescence; 0% = unstimulated blank wells | FluxOR signal as % of negative control (100 = no effect), % at 10 µM | 2,300 compounds, 19% hits;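 active means dye signal at least 3 control SD above or below untreated wells in both duplicates, raw fluorescence within 3, either direction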;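 further: percent is based on the flux ratio of peak minus minimum fluorescence over baseline F0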
CHO-K1 ctr – nonspecific thallium flux increase in parental CHO-K1, confirmation, counter-screen for KCNQ2 potentiator project, cell-based, FluxOR thallium flux, duplicate | parental CHO-K1 cells, FluxOR thallium flux fluorescence; zero = vehicle mean+3SD, 100% = vehicle-minus-blank window | shares compounds with KCNQ2 pot | 1,200 compounds, 43% hits | activity increase over 3SD of controls, % at 10 µM;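 active means signal rise of at least 3 SD above the untreated control mean, in both duplicate wells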;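 further: counter screen of KCNQ2 potentiator hits so any rise reflects channel-independent effects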
KCNQ1 pot spec – human KCNQ1 channel potentiation off-target, confirmation, selectivity assay for KCNQ2 potentiator project, cell-based, CHO, FluxOR thallium flux; shares compounds with KCNQ2 pot; CHO KCNQ1 stable, FluxOR thallium flux fluorescence; beyond 3SD, as % of vehicle-control signal; activation over 3SD threshold, % at 10 µM; 1,200 compounds, 28% hits;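 active means fluorescence ratio rise of at least 3 SD of vehicle wells above their mean, in both replicate wells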;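 further: 0% = vehicle mean plus 3 SD and 100% = vehicle minus unstimulated blank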
Target sequence (P51787 whole entry, looked up): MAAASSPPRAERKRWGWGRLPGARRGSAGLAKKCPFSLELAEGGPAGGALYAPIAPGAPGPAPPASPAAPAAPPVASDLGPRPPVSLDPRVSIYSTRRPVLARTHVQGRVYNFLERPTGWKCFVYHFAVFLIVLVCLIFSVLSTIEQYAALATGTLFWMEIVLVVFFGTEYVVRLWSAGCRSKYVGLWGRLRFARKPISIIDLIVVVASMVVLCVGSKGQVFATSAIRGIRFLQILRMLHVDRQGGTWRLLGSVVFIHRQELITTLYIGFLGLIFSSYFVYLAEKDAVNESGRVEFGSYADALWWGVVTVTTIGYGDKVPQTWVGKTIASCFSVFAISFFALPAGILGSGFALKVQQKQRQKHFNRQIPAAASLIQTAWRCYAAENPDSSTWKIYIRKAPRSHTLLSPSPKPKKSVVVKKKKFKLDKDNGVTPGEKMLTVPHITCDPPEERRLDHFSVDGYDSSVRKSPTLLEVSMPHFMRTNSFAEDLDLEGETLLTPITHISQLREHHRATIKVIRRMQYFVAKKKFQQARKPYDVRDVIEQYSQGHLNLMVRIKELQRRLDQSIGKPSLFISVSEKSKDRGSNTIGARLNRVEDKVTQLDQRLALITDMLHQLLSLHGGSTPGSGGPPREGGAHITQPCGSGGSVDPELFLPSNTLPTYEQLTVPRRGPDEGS
KCNQ2 pot confirm – rat KCNQ2 channel potentiators, confirmation, cell-based, CHO, FluxOR thallium flux, duplicate | shares compounds with KCNQ2 pot | CHO-KCNQ2 cells, FluxOR thallium flux fluorescence | potentiation, less the hit threshold, % at 10 µM | 1,200 compounds, 68% hits;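 active means fluorescence ratio rising 3 SD or more over the vehicle control mean in both replicates, plus primary screen hit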;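 further: peak minus minimum thallium fluorescence divided by baseline after K/Tl stimulus; 0% = vehicle mean plus 3 SD and 100% = vehicle minus unstimulated blank difference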
Kir21 spec – mouse Kir2.1 channel activation off-target, confirmation, selectivity assay for KCNQ2 potentiator project, cell-based, HEK293, FluxOR thallium flux. HEK293 Kir2.1, FluxOR thallium flux fluorescence. activity over 3SD threshold, % at 10 µM. 1,200 compounds, 2% hits. shares compounds with KCNQ2 pot;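 active means fluorescence ratio rise of at least 3 SD above the vehicle-control mean, seen in both replicates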;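 further: 0% = vehicle mean plus 3 SD and 100% = vehicle minus no-stimulus blank window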
KCNQ2 W236L pot – potentiators of retigabine-insensitive KCNQ2 W236L, mechanism study for KCNQ2 potentiator project, cell-based, rat KCNQ2 W236L, CHO, automated patch clamp | shares compounds with KCNQ2 pot | automated patch clamp current | current increase over 3SD of negative controls (%), stronger effect = higher value, % at 25 µM | 940 compounds, 10% hits | AID 2558, 2010;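 active means current increase at least 3 SD of the untreated controls above them in both duplicate recordings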
Active calls of the source: *; i = inactive; . = no result given.

SMILES	KCNQ2 pot	KCNQ2 block	Kir21 conf inh	HEK293 ctr	others
CC(C)CN(C(=O)COC(=O)c1ccccn1)c1c(N)n(Cc2ccccc2)c(=O)[nH]c1=O	0.37	i	.	.
c1ccc2cc(OCCOCCOc3ccc4ccccc4c3)ccc2c1	.	i	.	.
c1ccc(CN(Cc2ccco2)C(c2ccncc2)c2nnnn2C2CCCC2)cc1 (stereo not given)	.	i	.	.
COc1ccc(CN2CCCC(C(=O)c3cccc(C(F)(F)F)c3)C2)cc1O (stereo not given)	.	i	39.5%*	i
CC(C)NC(=O)C(=O)Nc1cc2c3c(c1)C(C)C(=O)N3CCC2 (stereo not given)	.	i	.	.
COc1ccc(CNCCC(c2ccccc2)c2ccc(OC(C)C)cc2)cc1OC (stereo not given)	.	i	.	.
CN(C)C(=O)c1cc(F)ccc1Sc1cc(Cl)ccc1Cl	.	i	47.0%*	i
CC(=O)c1ccc(OCCCC(=O)OCC(=O)Nc2ccc3[nH]c(=O)[nH]c3c2)cc1	0.73	i	.	.
Cc1ccc(NC(=O)CN(C)C(=S)NC2CC2)cc1	0.16	i	.	.
COC(=O)c1ccc(C(=O)OC)c(NC(=O)CCc2ccc(C)o2)c1	0.33	i	.	.
O=C(Nc1ccc(F)cc1)c1ccc(CSc2ccc(Cl)cc2)o1	7.19*	i	i	i	CHO-K1 ctr=2.2*;KCNQ1 pot spec=90.1*;KCNQ2 pot confirm=-9.1;Kir21 spec=-43.8;KCNQ2 W236L pot=i
COc1ccccc1C1=NOC(Cn2c(NCCCO)nc3c2c(=O)n(C)c(=O)n3C)C1 (stereo not given)	0.64	i	.	.
CCCCC(=O)Nc1c(C)cc(C)cc1Cl	12.1*	i	i	i	CHO-K1 ctr=-24.9;KCNQ1 pot spec=-13.6;KCNQ2 pot confirm=53.2*;Kir21 spec=-33.9;KCNQ2 W236L pot=i
Cc1nn(-c2ccccc2)c(C)c1/C=N/NC(=O)CSc1nnc(SCc2cccc3ccccc23)s1	.	i	.	.
CCCn1c(=O)c(C(=O)NCc2ccncc2)c(O)c2ccccc21	0.05	i	.	.
Cc1ccc(S(=O)(=O)NCc2ccc(C(=O)N3CCN(c4ccc([N+](=O)[O-])cc4)CC3)cc2)cc1	.	i	.	.
O=C(Oc1c(Cl)cc(Cl)c2cccnc12)c1cccs1	10.8*	i	i	i	CHO-K1 ctr=-5.0;KCNQ1 pot spec=-37.5;KCNQ2 pot confirm=-33.5;Kir21 spec=-41.5
O=C(CC1NCCN(Cc2ccccc2)C1=O)Nc1ccccc1 (stereo not given)	1.89	i	.	.
CCOc1cc(C)c(C(C)C)cc1S(=O)(=O)N1CC(C)OC(C)C1 (stereo not given)	0.1	i	.	.
COc1cc(C)ccc1OCCCCNCc1ccccc1	0.05	i	58.5%*	i
S=c1nc(-c2ccccc2)n(-c2ccccc2)[nH]1	0.07	i	.	.
CC1(C)Cc2c(C#N)c(NCC3CCCO3)nc(-c3ccco3)c2CO1 (stereo not given)	.	i	.	.
O=C(CN1C(=O)NC2(CCCC2)C1=O)NNC(=O)c1ccc(Br)cc1	.	i	.	.
COc1ccc(CC(=O)Nc2nc(C(C)(C)C)cs2)cc1	.	i	30.0%*	i
CCOC(=O)c1cccc(NC(=O)Cn2nc(C)n3cccc3c2=O)c1	0.2	i	.	.
SMILES	KCNQ2 pot	KCNQ2 block	Kir21 conf inh	HEK293 ctr	others
O=C(CSc1nnc(CNC(=O)c2ccccc2F)o1)NC1CCCCC1	.	i	.	.
COc1ccc(CNCC(O)(c2ccc(F)cc2)c2ccc(F)cc2)cc1	.	i	i	i
Cc1ccccc1CSCc1nc2ccccc2[nH]1	.	i	.	.
CCCCN(C(=O)c1ccc(C#N)cc1)c1c(N)n(CCC)c(=O)[nH]c1=O	.	i	.	.
CCCCc1nc(SCC(=O)N2CCCCC2)c2c(=O)n(C)c(=O)n(C)c2n1	26.4*	i	i	i	CHO-K1 ctr=-15.8;KCNQ1 pot spec=-25.2;KCNQ2 pot confirm=100.5*;Kir21 spec=-43.0;KCNQ2 W236L pot=i
CC(Oc1ccc([N+](=O)[O-])cc1)C(=O)NCC1CCCO1 (stereo not given)	.	i	.	.
CCCCc1nc(SCC(=O)N2CCCC2)c2c(=O)n(C)c(=O)n(C)c2n1	8.17*	i	i	i	CHO-K1 ctr=-22.1;KCNQ1 pot spec=-11.1;KCNQ2 pot confirm=37.9*;Kir21 spec=-34.3;KCNQ2 W236L pot=i
Cc1ccc(OCCCSc2ncccn2)cc1C	.	i	.	.
Cc1cc(C)c(Cn2c3ccccc3c3cnn(CC(=O)NCCN4CCOCC4)c(=O)c32)c(C)c1	1.57	i	.	.
Cc1cc2[nH]c3c(c[n+](C)c4ccccc34)c2cc1C	.	i	i	i
Cc1occc1C(=O)Nc1cccc2ccccc12	11.3*	i	i	i	CHO-K1 ctr=11.0*;KCNQ1 pot spec=-16.4;KCNQ2 pot confirm=55.9*;Kir21 spec=-37.7;KCNQ2 W236L pot=i
CCn1c(SCc2ccc(C#N)cc2)nnc1-c1cccc(Cl)c1	.	i	.	.
O=C1c2ccccc2C(O)(c2ccccc2)N1c1ccncc1 (stereo not given)	0.65	i	.	.
CCCC(c1nnnn1CS(=O)(=O)c1ccc(C)cc1)N1CCN(CC)CC1 (stereo not given)	5.47*	i	i	i	CHO-K1 ctr=32.5*;KCNQ1 pot spec=-8.5;KCNQ2 pot confirm=0.3*;Kir21 spec=-27.8;KCNQ2 W236L pot=i
COc1ccc(S(=O)(=O)Nc2ccccc2SC)cc1C	.	i	54.0%*	i
C[C@@H]1CCC2[C@](C)(CO)[C@@H](O)CC[C@]2(C)[C@@]12CC[C@@](CO)(CC(=O)O)O2 (stereo not given in full)	0.02	i	.	.
Cc1cc(Cl)c(S(=O)(=O)N2CCCCCC2)cc1OCC(=O)NC1CCCCC1	25.2*	i	i	129.5%*	CHO-K1 ctr=-0.6;KCNQ1 pot spec=-14.1;KCNQ2 pot confirm=163.7*;Kir21 spec=-33.1;KCNQ2 W236L pot=i
CCOC(=O)c1csc(NC(=O)CN2CCOCC2)n1	.	i	.	.
Cc1c(O)ccc(NS(=O)(=O)c2ccccc2)c1C	.	i	.	.
c1ccc(Cc2ccc(OCCCNC3CCCC3)cc2)cc1	0.67	i	44.5%*	i
